Measurements reported in PubChem BioAssay (NCI).
About 79,000 compounds went through this panel and 15% of them were active in at least one assay; those are over-represented in the sample as a whole. A number with no mark means an inactive call. The source made the active and inactive calls. No stated cut-off is given here; in the data, active means growth inhibition above about 70%; inactive means the rest.

How the values were obtained:
[1] = NCI Yeast Anticancer Drug Screen. Data for the rad52 strain (AID 147);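 further: 0% = growth of vehicle-treated control cultures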; conditions: S. cerevisiae rad52 mutant growth inhibition, hits give high values
Method in brief: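 Vehicle-treated cultures served as the reference for growth inhibition of compound-exposed yeast bearing a DNA repair mutation.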

[2] = NCI Yeast Anticancer Drug Screen. Data for the wt1 strain (AID 149);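 further: 0% = growth of vehicle-treated wt1 cultures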; conditions: S. cerevisiae wt1 strain (SPY 50644) growth inhibition, hits give high values
Method in brief: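 Readout: yeast growth inhibition, normalised to vehicle controls, in the wt1 strain exposed to test compounds.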

[3] = NCI Yeast Anticancer Drug Screen. Data for the rad50EPP+ strain (AID 151);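 further: 0% = growth of vehicle-treated control cultures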; conditions: S. cerevisiae rad50 mutant strain, hits give high values
Method in brief: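 In this screen, rad50EPP+ yeast were exposed to compounds. Growth inhibition was scored against vehicle-treated controls.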

[4] = NCI Yeast Anticancer Drug Screen. Data for the rad50 strain (AID 155);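 further: 0% = growth of vehicle-only cultures of the same strain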; conditions: S. cerevisiae rad50 strain growth inhibition, hits give high values
Method in brief: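 Compounds were tested on a yeast strain with an engineered DNA damage repair alteration; the reported value is growth inhibition normalised to vehicle treatment.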

[5] = NCI Yeast Anticancer Drug Screen. Data for the mec2-1 strain (AID 157); conditions: S. cerevisiae mec2-1 strain, hits give high values
Method in brief: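 Vehicle-treated cultures served as reference for growth inhibition of compound-exposed mec2-1 yeast.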

[6] = NCI Yeast Anticancer Drug Screen. Data for the rad14 strain (AID 159);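 further: 0% = growth of vehicle-treated control cultures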; conditions: S. cerevisiae rad14 strain growth inhibition, hits give high values
Method in brief: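 Compound-treated yeast with a defined DNA-repair lesion; growth inhibition normalised to vehicle-treated cultures.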

[7] = NCI Yeast Anticancer Drug Screen. Data for the sgs1 mgt1 strain (AID 161);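 further: 0% = growth of cultures given vehicle only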; conditions: S. cerevisiae sgs1 mgt1 strain, hits give high values
Method in brief: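 Mutant yeast exposed to compound; growth scored against vehicle-only wells.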

[8] = NCI Yeast Anticancer Drug Screen. Data for the cln2 rad14 strain (AID 165);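 further: 0% = growth equal to vehicle treated cultures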; conditions: S. cerevisiae cln2 rad14 strain, hits give high values
Method in brief: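 Each compound was tested on cln2 rad14 yeast. Inhibition of growth was calculated against vehicle-exposed controls.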

[9] = NCI Yeast Anticancer Drug Screen. Data for the bub3 strain (AID 167); conditions: S. cerevisiae bub3 mutant strain, hits give high values
Method in brief: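 Growth of a checkpoint-deficient yeast mutant is measured after compound exposure. Values represent inhibition relative to vehicle.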

[10] = NCI Yeast Anticancer Drug Screen. Data for the wt2 strain (AID 169);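 further: 0% = growth of vehicle-treated yeast cultures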; conditions: S. cerevisiae wt2 strain growth inhibition, hits give high values
Method in brief: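 Inhibition of yeast growth was determined after compound treatment, normalised to controls receiving only vehicle.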

[11] = NCI Yeast Anticancer Drug Screen. Data for the mlh1 strain (AID 171);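 further: 0% = growth of vehicle-treated control cultures of the same strain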; conditions: S. cerevisiae mlh1 strain growth inhibition, hits give high values
Method in brief: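 Vehicle-normalised growth inhibition of a repair- or checkpoint-altered yeast strain following compound treatment.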

[12] = NCI Yeast Anticancer Drug Screen. Data for the sgs1 strain (AID 173);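 further: 0% = growth of vehicle-only control cultures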; conditions: S. cerevisiae sgs1 mutant, hits give high values
Method in brief: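 Screen format: yeast with repair or checkpoint alterations, compound exposure, growth read relative to vehicle.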

[13] = NCI Yeast Anticancer Drug Screen. Data for the mlh1 rad18 strain (AID 175); conditions: S. cerevisiae mlh1 rad18 strain growth inhibition, hits give high values
Method in brief: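 Vehicle-treated cultures served as the reference for growth inhibition in a yeast strain carrying DNA damage repair alterations exposed to each compound.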

[14] = NCI Yeast Anticancer Drug Screen. Data for the rad18 strain (AID 177); conditions: S. cerevisiae rad18 mutant growth inhibition, hits give high values
Method in brief: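 Test articles were incubated with altered yeast defective in DNA damage repair. Results are given as inhibition of growth versus vehicle.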

[15] = NCI Yeast Anticancer Drug Screen. Data for the CLN2oe strain (AID 163);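 further: 0% = growth of vehicle-only control cultures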; conditions: S. cerevisiae CLN2oe strain, hits give high values
Method in brief: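 Inhibition relative to vehicle-treated yeast is reported. Cells: strain with genetic alteration in cell-cycle control, grown with compound.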

[16] = at 5.0 µM (retest, dose inferred, filed as 0.5)
[17] = at 50.0 µM (retest, dose inferred, filed as 5.0)

CCCCC(=O)c1c(O)nc2sccn2c1=O
growth inhibition ([1]; at 1.2 µM): 8%
growth inhibition ([1]; at 3.7 µM): 18%
growth inhibition ([1]; at 11.0 µM): 64%
growth inhibition ([1]; at 33.0 µM): 96% (active)
growth inhibition ([1]; at 100.0 µM): 98% (active)
growth inhibition ([2]; at 1.2 µM): 25%
growth inhibition ([2]; at 3.7 µM): 29%
growth inhibition ([2]; at 11.0 µM): 52%
growth inhibition ([2]; at 33.0 µM): 94% (active)
growth inhibition ([2]; at 100.0 µM): 98% (active)
growth inhibition ([3]; at 1.2 µM): 2%
growth inhibition ([3]; at 3.7 µM): 7%
growth inhibition ([3]; at 11.0 µM): 58%
growth inhibition ([3]; at 33.0 µM): 94% (active)
growth inhibition ([3]; at 100.0 µM): 95% (active)
growth inhibition ([4]; at 1.2 µM): 14%
growth inhibition ([4]; at 3.7 µM): 31%
growth inhibition [4, 16]: 30%
growth inhibition ([4]; at 11.0 µM): 82% (active)
growth inhibition ([4]; at 33.0 µM): 97% (active)
growth inhibition [4, 17]: 85% (active)
growth inhibition ([4]; at 50.0 µM): 85.4% (active)
growth inhibition ([4]; at 100.0 µM): 98% (active)
growth inhibition ([5]; at 1.2 µM): 22%
growth inhibition ([5]; at 3.7 µM): 17%
growth inhibition [5, 16]: 10%
growth inhibition ([5]; at 11.0 µM): 82% (active)
growth inhibition ([5]; at 33.0 µM): 97% (active)
growth inhibition [5, 17]: 88% (active)
growth inhibition ([5]; at 50.0 µM): 85.3% (active)
growth inhibition ([5]; at 100.0 µM): 98% (active)
growth inhibition ([6]; at 1.2 µM): 22%
growth inhibition ([6]; at 3.7 µM): 68%
growth inhibition ([6]; at 11.0 µM): 98% (active)
growth inhibition ([6]; at 33.0 µM): 98% (active)
growth inhibition ([6]; at 100.0 µM): 98% (active)
growth inhibition [7, 16]: 5%
growth inhibition [7, 17]: 28%
growth inhibition ([7]; at 50.0 µM): 89.2% (active)
growth inhibition [8, 16]: 22%
growth inhibition [8, 17]: 37%
growth inhibition ([8]; at 50.0 µM): 53%
growth inhibition ([9]; at 1.2 µM): 6%
growth inhibition ([9]; at 3.7 µM): 11%
growth inhibition [9, 16]: 47%
growth inhibition ([9]; at 11.0 µM): 62%
growth inhibition ([9]; at 33.0 µM): 94% (active)
growth inhibition [9, 17]: 92% (active)
growth inhibition ([9]; at 50.0 µM): 87.2% (active)
growth inhibition ([9]; at 100.0 µM): 96% (active)
growth inhibition ([10]; at 1.2 µM): 7%
growth inhibition ([10]; at 3.7 µM): 19%
growth inhibition ([10]; at 11.0 µM): 86% (active)
growth inhibition ([10]; at 33.0 µM): 98% (active)
growth inhibition ([10]; at 100.0 µM): 99% (active)
growth inhibition ([11]; at 1.2 µM): 27%
growth inhibition ([11]; at 3.7 µM): 74% (active)
growth inhibition ([11]; at 11.0 µM): 95% (active)
growth inhibition ([11]; at 33.0 µM): 97% (active)
growth inhibition ([11]; at 100.0 µM): 98% (active)
growth inhibition ([12]; at 1.2 µM): 33%
growth inhibition ([12]; at 3.7 µM): 55%
growth inhibition ([12]; at 11.0 µM): 92% (active)
growth inhibition ([12]; at 33.0 µM): 97% (active)
growth inhibition ([12]; at 100.0 µM): 98% (active)
growth inhibition [13, 16]: 63%
growth inhibition [13, 17]: 95% (active)
growth inhibition ([13]; at 50.0 µM): 83.4% (active)
growth inhibition ([14]; at 1.2 µM): 17%
growth inhibition ([14]; at 3.7 µM): 20%
growth inhibition ([14]; at 11.0 µM): 72% (active)
growth inhibition ([14]; at 33.0 µM): 95% (active)
growth inhibition ([14]; at 100.0 µM): 97% (active)

Cc1nc2c(ncn2CCO)c(=O)[nH]1
growth inhibition ([1]; at 1.2 µM): -3%
growth inhibition ([1]; at 3.7 µM): -8%
growth inhibition ([1]; at 11.0 µM): -7%
growth inhibition ([1]; at 33.0 µM): -12%
growth inhibition ([1]; at 100.0 µM): -14%
growth inhibition ([2]; at 1.2 µM): -36%
growth inhibition ([2]; at 3.7 µM): -22%
growth inhibition ([2]; at 11.0 µM): -38%
growth inhibition ([2]; at 33.0 µM): -42%
growth inhibition ([2]; at 100.0 µM): -41%
growth inhibition ([3]; at 1.2 µM): -11%
growth inhibition ([3]; at 3.7 µM): 10%
growth inhibition ([3]; at 11.0 µM): 5%
growth inhibition ([3]; at 33.0 µM): 3%
growth inhibition ([3]; at 100.0 µM): 1%
growth inhibition ([4]; at 1.2 µM): -29%
growth inhibition ([4]; at 3.7 µM): -34%
growth inhibition [4, 16]: 29%
growth inhibition ([4]; at 11.0 µM): -32%
growth inhibition ([4]; at 33.0 µM): -33%
growth inhibition [4, 17]: 39%
growth inhibition ([4]; at 50.0 µM): 7.95%
growth inhibition ([4]; at 100.0 µM): -24%
growth inhibition ([5]; at 1.2 µM): 15%
growth inhibition ([5]; at 3.7 µM): -2%
growth inhibition [5, 16]: 13%
growth inhibition ([5]; at 11.0 µM): -3%
growth inhibition ([5]; at 33.0 µM): -3%
growth inhibition [5, 17]: 47%
growth inhibition ([5]; at 50.0 µM): -20.6%
growth inhibition ([5]; at 100.0 µM): -13%
growth inhibition ([6]; at 1.2 µM): -3%
growth inhibition ([6]; at 3.7 µM): 6%
growth inhibition ([6]; at 11.0 µM): 11%
growth inhibition ([6]; at 33.0 µM): -5%
growth inhibition ([6]; at 100.0 µM): -2%
growth inhibition [7, 16]: 29%
growth inhibition ([7]; at 50.0 µM): 2.1%
growth inhibition ([15]; at 1.2 µM): 0%
growth inhibition ([15]; at 3.7 µM): -7%
growth inhibition ([15]; at 11.0 µM): -2%
growth inhibition ([15]; at 33.0 µM): -6%
growth inhibition ([15]; at 100.0 µM): -4%
growth inhibition [8, 16]: 8%
growth inhibition [8, 17]: 34%
growth inhibition ([8]; at 50.0 µM): 8.25%
growth inhibition ([9]; at 1.2 µM): -10%
growth inhibition ([9]; at 3.7 µM): -7%
growth inhibition [9, 16]: 21%
growth inhibition ([9]; at 11.0 µM): -17%
growth inhibition ([9]; at 33.0 µM): -13%
growth inhibition [9, 17]: 76% (active)
growth inhibition ([9]; at 50.0 µM): 0.5%
growth inhibition ([9]; at 100.0 µM): -28%
growth inhibition ([10]; at 1.2 µM): -15%
growth inhibition ([10]; at 3.7 µM): -30%
growth inhibition ([10]; at 11.0 µM): -31%
growth inhibition ([10]; at 33.0 µM): -37%
growth inhibition ([10]; at 100.0 µM): -38%
growth inhibition ([11]; at 1.2 µM): -16%
growth inhibition ([11]; at 3.7 µM): -11%
growth inhibition ([11]; at 11.0 µM): -14%
growth inhibition ([11]; at 33.0 µM): -18%
growth inhibition ([11]; at 100.0 µM): -5%
growth inhibition ([12]; at 1.2 µM): 2%
growth inhibition ([12]; at 3.7 µM): 8%
growth inhibition ([12]; at 11.0 µM): 9%
growth inhibition ([12]; at 33.0 µM): 5%
growth inhibition ([12]; at 100.0 µM): -2%
growth inhibition [13, 16]: 45%
growth inhibition [13, 17]: 91% (active)
growth inhibition ([13]; at 50.0 µM): -40.7%
growth inhibition ([14]; at 1.2 µM): -38%
growth inhibition ([14]; at 3.7 µM): -32%
growth inhibition ([14]; at 11.0 µM): -9%
growth inhibition ([14]; at 33.0 µM): -35%
growth inhibition ([14]; at 100.0 µM): -36%
